Data: PubChem BioAssay (NCI)
Compounds without any hit were thinned out: in the full panel of roughly 79,000, 15% have a hit. A number with no mark means an inactive call. Active and inactive are the calls of the source. Rule as the data show it: active = growth inhibition above about 70%; inactive = the rest.

Key:
[1] = NCI Yeast Anticancer Drug Screen. Data for the rad50 strain (AID 155);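 also: 0% = growth of vehicle-only cultures of the same strain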; conditions: S. cerevisiae rad50 strain growth inhibition; at 50.0 µM; hits give high values
How it was run: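 Relative growth inhibition (compound vs vehicle) was measured in yeast with a defined repair-gene alteration.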

[2] = NCI Yeast Anticancer Drug Screen. Data for the mec2-1 strain (AID 157); conditions: S. cerevisiae mec2-1 strain, at 50.0 µM, hits give high values
How it was run: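 Cells of the genetically defined mec2-1 yeast strain are incubated with test compound. Inhibition of growth is calculated against vehicle-treated controls.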

[3] = NCI Yeast Anticancer Drug Screen. Data for the sgs1 mgt1 strain (AID 161);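 also: 0% = growth of cultures given vehicle only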; conditions: S. cerevisiae sgs1 mgt1 strain, at 50.0 µM, hits give high values
How it was run: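 Inhibition of yeast growth, normalised to vehicle-treated controls, is reported for a strain bearing genetic alterations in DNA damage repair.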

[4] = NCI Yeast Anticancer Drug Screen. Data for the cln2 rad14 strain (AID 165);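 also: 0% = growth equal to vehicle treated cultures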; conditions: S. cerevisiae cln2 rad14 strain, at 50.0 µM, hits give high values
How it was run: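 The screen exposed genetically defined yeast (cln2 rad14) to test compounds and scored growth inhibition relative to vehicle-treated controls.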

[5] = NCI Yeast Anticancer Drug Screen. Data for the bub3 strain (AID 167); conditions: S. cerevisiae bub3 mutant strain, at 50.0 µM, hits give high values
How it was run: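 Screening used yeast with an engineered genetic alteration affecting cell cycle control. Compound-exposed cultures were compared with vehicle cultures, and reduced growth was taken as inhibition.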

[6] = NCI Yeast Anticancer Drug Screen. Data for the mlh1 rad18 strain (AID 175); conditions: S. cerevisiae mlh1 rad18 strain growth inhibition; at 50.0 µM; hits give high values
How it was run: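 Compound-treated yeast growth, normalised to vehicle controls. Strain bears defined DNA repair mutations.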

| Structure (SMILES) | growth inhibition [1] | growth inhibition [2] | growth inhibition [3] | growth inhibition [4] | growth inhibition [5] | growth inhibition [6] |
| --- | --- | --- | --- | --- | --- | --- |
| Cc1ccccc1OCC(O)COC(=O)CCS(=O)(=O)O (stereo unspecified) | -25.1% | -7% | -7.85% | 8.1% | 37.2% | -6.3% |
| COc1ccc2oc(C(=O)O)cc2c1 | -4.55% | -3.65% | -9.05% | -25% | -6.6% | 0.6% |
| CC1CC[P+](c2ccccc2)(c2ccccc2)CC1 | 22.9% | 17.4% | 30.3% | 4.5% | 22.1% | 32.5% |
| O=C(CCc1cc(-c2ccc(F)cc2)n[nH]1)N(Cc1ccccc1)Cc1ccccc1 | -20.1% | 11.2% | -27.8% | 2.25% | -20.2% | -9% |
| CCNC(=O)OCc1cc(Cl)cc(Cl)c1OC(=O)NCC | 99.5% (active) | 99.2% (active) | 99.7% (active) | 96.8% (active) | 98.5% (active) | 99.5% (active) |
| CCOC(=O)c1ccc(NC(=O)Nc2ccc(F)c([N+](=O)[O-])c2)cc1 | 7.3% | 46.1% | 46.5% | 7% | 28.9% | 23.6% |
| Cc1c(C2(c3cc(C(C)C)c(O)c(CN(CC(=O)O)CC(=O)O)c3C)OS(=O)(=O)c3ccccc32)cc(C(C)C)c(O)c1CN(CC(=O)O)CC(=O)O | 4.3% | 0.7% | -1.75% | 24.7% | 2.8% | 4.95% |
| O=C(c1ccccc1)c1cccs1 | -19.3% | -1.9% | -12.7% | -45.6% | -14.5% | -17.9% |
| N#CCCN(CCC#N)CCN(CCN(CCC#N)CCC#N)CCN(CCC#N)CCC#N | -8.1% | -0.25% | -6.4% | 2.1% | -15.2% | -10.8% |
| Clc1cnnc(Cl)c1N/N=C/c1ccco1 | 11.6% | -0.05% | 13% | -43.2% | -6.7% | -7.55% |
| CCOC(=O)C1CC1Cc1ccccc1 (stereo unspecified) | -18.1% | -9.95% | -2.2% | -7.2% | 6.05% | -2.95% |
| O=c1c(Cl)c(N2CCCCC2)cnn1-c1ccccc1 | 20.8% | 14.2% | 16.6% | 7.6% | 14.1% | 19.4% |
| Cc1ccc(NC(=O)OCC(F)(F)C(F)(F)C(F)(F)F)c(NC(=O)OCC(F)(F)C(F)(F)C(F)(F)F)c1 | -9.15% | -12.1% | -8.6% | -33.6% | -4.05% | 12.8% |
| O=C(Nc1nccs1)c1cc(C2=CC=CC([N+](=O)[O-])C=C2)nc(=S)[nH]1 (stereo unspecified) | -12.9% | -18.5% | -23.8% | -8.45% | -8.65% | -7.6% |
| Cc1nnc(N)c(C#N)c1C | -8.45% | 2.3% | 16.6% | -56.9% | 4.45% | -1.85% |
| COc1ccc([N+](=O)[O-])c2ccc(=O)oc12 | -9.9% | 5.2% | -4.1% | -0.35% | 4.75% | 9.9% |
| CCCN(CCC)C(=S)S | 43.1% | 7.95% | 54.1% | 32.7% | 23.2% | 14.4% |
| [Co+2].[NH-]C(Cc1ccc(O)cc1)C(=O)O.[NH-]C(Cc1ccc(O)cc1)C(=O)O (stereo unspecified) | 56.5% | 10.2% | 5.8% | 16.3% | 16% | 34% |
| COC(=O)C(=O)C(C(=O)C(=O)Nc1ccccc1C(N)=O)c1nc2ccc(C(=O)c3ccccc3)cc2[nH]c1=O (stereo unspecified) | -3.9% | 20% | -7.4% | -17.1% | -6.1% | 9.5% |
| Nc1n[nH]c(CO)n1 | 7.3% | 4.05% | -6.6% | 9.65% | -14.8% | -7.1% |
| CC(C)(C)C(OC(=O)Cc1ccccc1)c1ccc2c(c1)OCO2 (stereo unspecified) | -9.05% | -2.7% | 2% | -3.25% | 51.4% | -12.1% |

| Structure (SMILES) | growth inhibition [1] | growth inhibition [2] | growth inhibition [3] | growth inhibition [4] | growth inhibition [5] | growth inhibition [6] |
| --- | --- | --- | --- | --- | --- | --- |
| C[n+]1ccc(/C=C/c2ccnc3c(O)cccc23)cc1 | 17.5% | 11.7% | -13.4% | -7.3% | -7.4% | 18% |
| Cc1cc(C)c([N+](=O)[O-])cc1[N+](=O)[O-] | 7.5% | 5.5% | 9.45% | -1.25% | -3.4% | 5.15% |
| CCOC(=O)C1C(=O)CC(=O)C(C(=O)OCC)C1C1CC=CCC1 (stereo unspecified) | 51% | 69.5% | 78.5% (active) | 38.7% | 70.7% (active) | 78.5% (active) |
| CN(C)c1ccccc1CCO | -4.2% | -33.5% | -6.7% | -0.4% | -3.65% | 3.35% |
| O=C(NCCO)c1cc2ccccc2cc1O | -1.9% | -25.3% | -10.4% | -3.5% | -17.9% | 7.55% |
| Cc1cc(Br)ccc1N | -3.15% | 1.95% | -9.5% | -36.5% | 19.1% | 9.25% |
| CCOC(=O)CCc1c(C)c2c(OC(C)=O)cc(OC(C)=O)cc2oc1=O | 31.6% | 0.9% | 17.4% | 13.4% | -1.05% | 2.4% |
| O=C(Cc1c[nH]c2ccccc12)N/N=C/c1ccccc1[N+](=O)[O-] | 18.9% | -4.75% | 10.1% | 1.1% | 14.7% | 17.3% |
| CC(Cl)CNC(=O)Nc1cccc2c1CCCC2 (stereo unspecified) | 3.45% | 10.2% | -1.9% | -48.6% | -22.2% | -1.4% |
| Cc1ccc(S(=O)(=O)N2c3ccccc3[C@H]3CCC=C[C@H]32)cc1 | -13.2% | 17.8% | -19.4% | -20.6% | 30.6% | -15.4% |
| CC1OC(O[C@H]2CC[C@]3(C)[C@H]4CC=C5[C@@H]6[C@@H](C)[C@H](C)CC[C@]6(C(=O)O)CC[C@@]5(C(=O)O)[C@]4(C)CC[C@H]3C2(C)C)C(O)C(O)C1O (stereo partly specified) | -17.5% | -9.8% | -10.6% | -5.7% | -13.7% | -58.5% |
| COc1cccc(N=N/C(=N/NC(=O)c2cc(Cl)ccc2O)c2ccc(N(CCC#N)CCC#N)cc2C)c1 | -18.9% | -16.8% | -18.9% | -18.6% | -17.9% | -47.6% |
| CCCCC(CC)CN(CC)CC (stereo unspecified) | -11.1% | -4.25% | -26.5% | -10.4% | 2.8% | 4.85% |
| CC(C)NC(=O)OCCN=C1c2ccccc2C(Br)C(Br)c2ccccc21 (stereo unspecified) | 3.25% | -5.1% | 2.05% | 1.1% | 4.9% | 8.6% |
| CC(=O)[CH-]C(=O)c1ccccc1.CC(=O)[CH-]C(=O)c1ccccc1.CC[O-].O=C1C=C([O-])C(=O)c2ccccc21.[Ti+4] | 25.4% | 60.5% | 63.5% | 61.1% | 59.9% | 56.9% |
| CC1CC[N+](C)([B-](F)(F)F)CC1 (stereo unspecified) | 0.85% | 1.85% | 11.5% | -31.1% | 2.45% | 11.1% |
| COc1ccccc1NC(=O)CC(=O)NN | -0.25% | 2.15% | -3.9% | -25.1% | -1.8% | 0.7% |
| CCC([NH-])(CC)C[NH-].[Cl][Pt+2][Cl] | 2.3% | 13.4% | -31.4% | -1.45% | -14.1% | -44.6% |
| O=C1C(=Cc2ccc([N+](=O)[O-])o2)C(=O)N(CCc2ccccc2)S(=O)(=O)N1CCc1ccccc1 | 38.9% | -3.65% | 10.8% | -22.5% | -6.6% | 2.4% |
| O=C(Nc1nc2ncn(CCNCc3ccccc3)c2c(=O)[nH]1)c1ccccc1 | -7.75% | -22.8% | 6.25% | 10.6% | 15.4% | 24.6% |
